Sampled rows, rich in hits. Any-hit rate of the full collection: about 2.8%.
Peg3 promoter = Peg3 promoter-driven luciferase inhibitors, primary screen, cell-based, HeLa, luciferase luminescence; HeLa PEG-Prom luciferase reporter, overnight; actives 1.7% (n = 360,000); inhibition, % at 20 µM;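 active means inhibition of at least 50% at 20 µM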
HIF-2a inh = HIF-2a reporter inhibitors, primary screen, luminescence, 786-0 RCC cells | 786-0 RCC cells HIF-2a reporter, luciferase luminescence, overnight | inhibition, % at 18.8 µM | actives 0.72% (n = 360,000) | AID 624352, 2012;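 active means inhibition of the luminescence signal of 40% or more relative to plate controls, in a single-dose primary screen at 18.75 µM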
KKLEB tox = cytotoxicity in KKLEB CF airway cells, primary screen, cytotoxicity control for CF NF-kB inhibitor project, cell-based, uHTS, fluorescence assay plates | AID 602141, 2011 | actives 0.36% (n = 360,000) | KKLEB CF airway cells viability, ATPlite luminescence, overnight; active compounds read low; cells stimulated with P. aeruginosa culture filtrate | activity change (cytotoxicity), % at 5 µM;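 active means corrected activity change at or below -50% at 5 µM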
MITF TRPM1 inh = inhibitors of MITF-dependent TRPM1 promoter reporter, primary screen, cell-based, SK-MEL-5, single point, luciferase; SK-MEL-5 TRPM1 promoter luciferase, 24 h; inhibition, % at 12.5 µM; actives 0.83% (n = 330,000); AID 488899, 2010;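 active means mean inhibition across replicates of 60% or more, whatever share of single replicates reaches that level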
Shn3 inh set2 = reduction of Shn3 3'UTR firefly luciferase signal, primary screen, Schnurri-3 inhibitor project, cell-based, Clone20 osteoblasts, set 2; actives 0.52% (n = 360,000); AID 588674, 2011; Clone20 osteoblast Shn3 3'UTR firefly luciferase, 24 h; inhibition, % at 12.5 µM;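 active means mean inhibition of at least 75% with every replicate also reaching 75%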
CF NFkB inh = inhibitors of PAF-induced NF-kB signaling, primary screen, cell-based, GFP fluorescence, uHTS | KKLEB NF-kB-GFP reporter, GFP fluorescence overnight | actives 0.86% (n = 360,000) | inhibition, % at 5 µM;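 active means at least 50% inhibition at 5 µM, scaled per plate between neutral and stimulator controls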;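 further: PAF is a Pseudomonas aeruginosa culture filtrate used as stimulus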
Each line names hits and unclear results; the compound was inactive in the other large screens.

CN(C)c1ccc(-c2nc3cc(N)ccc3o2)cc1	KKLEB tox -60
O=C(Nc1nnc(SCc2ccc(F)cc2)s1)c1ccc2c(c1)C(=O)N(c1ccccc1Cl)C2=O	none
CC(=O)Nc1ccc(Cl)c(C(N)=O)c1	none
CC1=CC(=C2C(=O)c3ccccc3C2=O)C=C(C)O1	none
Cc1c(C(=O)Nc2cccc(C(F)(F)F)c2)oc2ccc(S(=O)(=O)N3CCOCC3)cc12	Shn3 inh set2 88.0
Cc1nnc(NCc2n[nH]c(=O)c3ccccc23)c2ccccc12	Peg3 promoter 106
CN1CCC(N(C)C(=O)c2cc(S(=O)(=O)N(C)c3ccccc3)ccc2Cl)CC1	none
COCCCn1c(SCC(=O)Nc2ccc(C)cc2)nc2ccccc2c1=O	none
O=C(CCC(=O)N1CCOc2ccccc21)NCc1cccnc1	none (no result: MITF TRPM1 inh)
CCOc1ccc(CN2CCN(Cc3cc4c(cc3Cl)OCO4)CC2CCO)cc1 (stereo not given)	none
Cc1cccc(-n2ncc3c(N(CCO)CCO)ncnc32)c1	none
C=C1C(=O)OC2C1CCC(C)C1C=CC(=O)C12C (stereo not given)	MITF TRPM1 inh 69
CCc1cccc(CC)c1NC(=S)N(CCN(C)C)C(C)c1cccnc1 (stereo not given)	none
COC(=O)c1cc(=O)n(Cc2ccc(OC)cc2)c(=NCc2ccc(OC)cc2)s1	none
CC/C(=N/Nc1cccc(C)c1)c1cnnc(SC)n1	KKLEB tox -52, CF NFkB inh 55
Cc1ccc(-c2c[n+](Cc3ccc(Cl)c(Cl)c3)c3n2CCC3)cc1	MITF TRPM1 inh 72
CCCN(CC(=O)Nc1cc(Cl)ccc1Cl)C(=O)c1ccccc1SCC(=O)N1CCCC1	none
COc1cccc(CNC(=O)Cn2c(=O)c3cccn3c3ccccc32)c1	none
O=C(c1ccc(COc2ccccc2Br)o1)N1N=C(C(F)F)CC1(O)C(F)F (stereo not given)	none
CCCOc1ccc(C(=O)N/N=C/c2c[nH]c3ccc(Br)cc23)cc1	Peg3 promoter 51
N#Cc1c2ccc(O)cc2n2ccccc12	CF NFkB inh 71
OCc1ccc(O)c2ncccc12	MITF TRPM1 inh inconclusive
CCC(C)Sc1ccc(-c2nc3ccc(C)cn3c2NCc2ccccc2)cc1OC (stereo not given)	Peg3 promoter 87.8
O=C(/C=C/c1ccccc1)N1CCC(N2CCC(C(=O)N3CCOCC3)CC2)CC1	none
CCOC(=O)N/N=C\c1ccc([N+](=O)[O-])o1	none
CCCCNC(=O)c1ccc(Cn2c(=S)[nH]c3c([nH]c4ccc(OC)cc43)c2=O)cc1	Peg3 promoter 79.8, KKLEB tox -63.3, CF NFkB inh 60.2
COc1ccc(C2/C=C\CN(C(=O)c3ccc(C)cc3)[C@H](Cc3ccccc3)C(=O)N2Cc2ccc(F)cc2)cc1 (stereo not given in full)	Peg3 promoter 70, Shn3 inh set2 87
O=C(CCS(=O)(=O)Cc1cccc(Cl)c1)NCCc1ccccc1	none
O=C(CSc1nnnn1-c1ccccc1)Nc1ccccc1	none
CCCCC[n+]1ccn(C2=C([O-])c3ccccc3C(=O)/C2=N\S(=O)(=O)c2ccc(Br)cc2)c1	MITF TRPM1 inh 85
O=C(Nc1ccc(OC(F)F)cc1)Nc1cccc(C(F)(F)F)c1	KKLEB tox -52, CF NFkB inh 63
COc1ccccc1Nc1c2ccccc2nc2ccccc12	Peg3 promoter 88
O=C(Nc1ccc([N+](=O)[O-])cc1)Nc1nc(-c2ccc(Cl)s2)cs1	Peg3 promoter 69, MITF TRPM1 inh 72, Shn3 inh set2 inconclusive
O=c1[nH]c(SCc2nc3c(cnn3-c3ccccc3)c(=O)[nH]2)nc2ccccc12	none
S=C1Cc2ccccc2N1	Peg3 promoter 95, MITF TRPM1 inh 91
